In PubChem BioAssay:
Several values for one entry are separate records, joined by “and”; a condition that tells them apart may be missing. Equal values may be shown once. Unmarked numbers belong to inactive results.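 The calls were made as follows, unless noted: active = GFP signal above the screen-wide mean plus 3 SD, that is over about 124.5% of the solvent control; inconclusive = no reading because the compound's own fluorescence disturbed strain identification; inactive = the rest.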 Records with an inconclusive call do not appear. Peptide text beside a SMILES is read from it.

Assays:
[1] = modulators of AGP1-GFP expression in yeast TOR pathway, primary screen, cell-based, multiplex flow cytometry, S. cerevisiae (AID 1887); details: 3 h, at 10 µM, stronger effect = higher value;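 also: AGP1-GFP fusion strain of S. cerevisiae within a five-strain barcoded multiplex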
[2] = target: Beta-2 adrenergic receptor (Homo sapiens) (UniProt P07550); test: beta2AR agonists driving receptor internalization, pilot screen, cell-based, FAP fluorogen, flow cytometry, validation set (AID 504459;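 active = percent response above 42, roughly 3 SD of non-fluorescent test compounds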;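 also: agonist-driven loss of surface beta2AR via internalization measured by FAP dye flow cytometry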); details: Am2.2-beta2AR cells, FAP surface receptor flow cytometry; at 10 µM; stronger effect = higher value
Beta-2 adrenergic receptor (Homo sapiens), sequence (P07550 whole entry, looked up): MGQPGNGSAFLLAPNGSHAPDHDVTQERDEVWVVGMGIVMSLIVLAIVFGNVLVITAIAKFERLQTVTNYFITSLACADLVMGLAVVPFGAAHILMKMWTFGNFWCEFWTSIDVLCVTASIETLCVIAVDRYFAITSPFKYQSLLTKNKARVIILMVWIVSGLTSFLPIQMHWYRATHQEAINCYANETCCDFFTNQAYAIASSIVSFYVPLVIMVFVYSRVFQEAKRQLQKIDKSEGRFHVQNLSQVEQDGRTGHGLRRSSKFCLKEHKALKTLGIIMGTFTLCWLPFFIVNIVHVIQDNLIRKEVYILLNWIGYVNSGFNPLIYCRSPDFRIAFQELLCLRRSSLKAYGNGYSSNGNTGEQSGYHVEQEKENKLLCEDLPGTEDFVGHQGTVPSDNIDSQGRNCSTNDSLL

| Compound | GFP response, % of DMSO [1] | response [2] |
| --- | --- | --- |
| [N-]=[N+]=NC1C[C@H](n2ccc(=O)[nH]c2=O)O[C@@H]1CO (stereo partly drawn) | 104% | – |
| COc1ccc(OC)c(C(O)C(C)N)c1 (stereo not drawn) | 98.3% | -5.54% |
| Cc1ccc(/C=C2/C(=O)NC(=O)N(C)C2=O)cc1 | 93.6% | – |
| COc1ccc(C(=O)N2CCCC2=O)cc1 | 117% | -0.27% |
| NCCc1c[nH]c2ccc(F)cc12 | 100% | 1.11% |
| CC[C@@H](CO)NC(=O)[C@@H]1C=C2c3cccc4c3c(cn4C)C[C@H]2N(C)C1 | 94.5% | – |
| COC1=CC(=O)OC(/C=C/c2ccccc2)C1 (stereo not drawn) | 103% | – |
| Cc1cc(Cl)ccc1OC(C)C(=O)O (stereo not drawn) | 87.3% | -8.83% |
| CC(C)C[C@H](NC(=O)[C@@H]1CCCN1C(=O)[C@@H](N)Cc1ccc(O)cc1)C(=O)NCC(N)=O (H-YPLG-NH2) | 103% | – |
| CN(C)[C@@H]1C(=O)C(C(N)=O)=C(O)[C@@]2(O)C(=O)C3=C(O)c4c(O)cccc4[C@@](C)(O)[C@H]3[C@H](O)[C@@H]12 | 103% | – |
| CC(=O)C1=C(C)OC(N)=C(C(=O)OC(C)C)C12C(=O)Nc1ccccc12 (stereo not drawn) | 101% | – |
| COc1ccc(Cc2nccc3cc(OC)c(OC)cc23)cc1OC | 99.5% | 20.1% |
| C[N+]1(C)[C@@H]2CC(OC(=O)[C@H](CO)c3ccccc3)C[C@H]1[C@@H]1O[C@@H]12 (stereo partly drawn) | 99.6% and 104% | 4.9% and -6.87% |
| C[C@H]1CCC/C=C/C2C[C@H](O)CC2[C@H](O)/C=C/C(=O)O1 (stereo partly drawn) | 102% | 28.3% |
| CC(Cc1ccccc1)NCC(=O)Nc1cc(N(C)C)nc2ccccc12 (stereo not drawn) | 103% | – |
| Cc1cccc(C)c1NC1=NCCCS1 | 91.8% | – |
| CN[C@H](C)[C@H](O)c1ccccc1 | 101% | -9.17% |
| C[C@@H]1O[C@@H](O[C@H]2C[C@@H](O)[C@]3(CO)[C@H]4[C@H](O)C[C@]5(C)[C@@H](C6=CC(=O)OC6)CC[C@]5(O)[C@@H]4CC[C@]3(O)C2)[C@H](O)[C@H](O)[C@H]1O | 116% | -22.9% |

| Compound | GFP response, % of DMSO [1] | response [2] |
| --- | --- | --- |
| CN1C(=O)CN=C(c2ccc(Cl)cc2)c2cc(Cl)ccc21 | 92.2% | -17.9% |
| COc1ccc2c(c1)CC1(CN2C)C(=O)NC(=O)N(CCc2ccccc2)C1=O (stereo not drawn) | 97.8% | -3.63% |
| CCN(CC)C(=O)N[C@H]1C[C@@H]2c3cccc4[nH]cc(c34)C[C@H]2N(C)C1 | 98.6% | -25% |
| Cc1ccc2c(c1)C1CN(C)CCC1N2C(=O)Nc1cccc(Cl)c1 (stereo not drawn) | 102% | – |
| NCC1(c2ccc3c(c2)OCCO3)CCCC1 | 91.3% | – |
| CC(C)[C@H]1C(=O)N2CCC[C@H]2[C@]2(O)O[C@](NC(=O)[C@@H]3C=C4c5cccc6[nH]cc(c56)C[C@H]4N(C)C3)(C(C)C)C(=O)N12 | 118% | -24.6% |
| S=C1NCCN1 | 99.6% | – |
| CC(C)(C)NCC(O)c1cc(Cl)c(N)c(Cl)c1 (stereo not drawn) | 91.4% | – |
| O=c1[nH]c2ccccc2n1CCCN1CCC(n2c(=O)[nH]c3cc(Cl)ccc32)CC1 | 101% | 2.71% |
| C[C@H]1CCC[C@H](O)CCCCCc2cc(O)cc(O)c2C(=O)O1 | 105% | – |
| O=C1CC[C@@]2(O)[C@H]3Cc4ccc(O)c5c4[C@@]2(CCN3CC2CC2)[C@H]1O5 | 96.1% | -8.64% |
| CCNC(=S)N(C)CCc1cc2c(c(OC)c1C=C1C(=O)N(C)C(=O)N(C)C1=O)OCO2 | 96.1% | – |
| Cc1cc(Cl)ccc1OCC(=O)O | 103% | – |
| CN[C@H]1C[C@H]2O[C@@](C)([C@H]1OC)n1c3ccccc3c3c4c(c5c6ccccc6n2c5c31)C(=O)NC4 | 90.8% | 12% |
| CC(=O)[C@H]1CC[C@H]2[C@@H]3CC[C@H]4C[C@H](O)CC[C@]4(C)[C@H]3C(=O)C[C@]12C | 90.4% | – |
| C#CCN(C)C(C)Cc1ccccc1 (stereo not drawn) | 102% | -1.41% |
| O=C(CCCN1CCC2(CC1)C(=O)NCN2c1ccccc1)c1ccc(F)cc1 | 113% | -35.8% |
